Assay results taken from PubChem BioAssay (EPA / NIEHS).
Results filed as inconclusive are left out. Active and inactive are the calls of the source. Rule for the calls, unless noted: active = hit-call score of the fitted dose curve at least 0.9, where 1 is the maximum; inconclusive = response in the unintended direction; inactive = score below 0.9.

Experiments:
[1] = TOX21_p53_BLA_p2_viability: Viability Assessment in the Tox21 HCT-116 p53 Agonism Beta-lactamase Assay, Phase 2 (AID 2283591);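 note: compound exposure lasted 16 h at 37 °C; actives lower the ATP signal meaning cytotoxicity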
Method in brief: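 Cytotoxicity readout: CellTiter-Glo ATP luminescence, 30 min at room temperature, after the beta-lactamase read. Cells were HCT116 exposed 16 h at 37C to compounds pin-transferred at 217-fold dilution from DMSO stocks.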

[2] = TOX21_p53_BLA_p3_viability: Viability Assessment in the Tox21 HCT-116 p53 Agonism Beta-lactamase Assay, Phase 3 (AID 2283593);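 note: cells exposed to compound for 16 h before reading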
Method in brief: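 Cellular ATP was quantified by CellTiter-Glo luminescence, read after 30 min at room temperature. Beforehand, HCT116 cells (4000/well) received compound 5 h post-seeding, 217-fold diluted from DMSO, then incubated 16 h at 37C.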

[3] = target: Cellular tumor antigen p53 (Homo sapiens) (UniProt P04637); experiment: TOX21_p53_BLA_p3_ratio: Tox21 HCT-116 p53 Agonism Beta-lactamase Assay, Ratio, Phase 3 (AID 2283596)
Method in brief: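 Cells were seeded at 4000/well, rested 5 h at 37C, then dosed with DMSO compound solutions (217-fold dilution) for 16 h. CCF4-AM substrate was loaded for 2 h at room temperature, and the 460/530 nm emission ratio was fitted for gain of signal versus DMSO.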

[4] = TOX21_p53_BLA_p4_viability: Viability Assessment in the Tox21 HCT-116 p53 Agonism Beta-lactamase Assay, Phase 4 (AID 2283597);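 note: hits lower the luminescence signal meaning cytotoxicity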
Method in brief: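 Viability is taken as cellular ATP: after 16 h compound exposure of HCT116 cells and a 2 h room-temperature CCF4-AM substrate step, CellTiter-Glo reagent is added and luminescence is measured 30 min later.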

[5] = target: Cellular tumor antigen p53 (Homo sapiens) (UniProt P04637); experiment: TOX21_p53_BLA_p5_ratio: Tox21 HCT-116 p53 Agonism Beta-lactamase Assay, Ratio, Phase 5 (AID 2283599)
Method in brief: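 Beta-lactamase reporter ratio (blue 460 nm over green 530 nm, 405 nm excitation) after 2 h CCF4-AM loading, in HCT-116 cells exposed 16 h at 37 C to compounds pinned at 217-fold dilution. Increases relative to DMSO baseline scored.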

[6] = TOX21_p53_BLA_p5_viability: Viability Assessment in the Tox21 HCT-116 p53 Agonism Beta-lactamase Assay, Phase 5 (AID 2283600)
Method in brief: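 Viability is taken from cellular ATP content, measured by luciferase luminescence in the same wells after the beta-lactamase ratio read. Cells are seeded at 4000 per well and exposed to DMSO-dissolved compounds, diluted 217-fold, for 16 h.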

[7] = target: Cellular tumor antigen p53 (Homo sapiens) (UniProt P04637); experiment: TOX21_p53_BLA_p2_ratio: Tox21 HCT-116 p53 Agonism Beta-lactamase Assay, Ratio, Phase 2 (AID 2283592)
Method in brief: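 Cleaved-to-uncleaved substrate ratio (460 vs 530 nm) measured in HCT116 cells with an inducible beta-lactamase reporter linked to p53 activity. Compounds incubated 16 h at 37C before 2 h room-temperature CCF4-AM loading.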

[8] = target: Cellular tumor antigen p53 (Homo sapiens) (UniProt P04637); experiment: TOX21_p53_BLA_p4_ratio: Tox21 HCT-116 p53 Agonism Beta-lactamase Assay, Ratio, Phase 4 (AID 2283601)
Method in brief: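 Signal is the blue/green (460nm/530nm) ratio of cleaved versus uncleaved CCF4-AM substrate, read after 2 h substrate loading. Cells were HCT116 carrying the p53-responsive beta-lactamase reporter, dosed 16 h at 37C, 5% CO2; CellTiter-Glo measured in parallel.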

[9] = ACEA_ER_AUC_viability: ACEA Biosciences xCELLigence Real-Time Cell Analysis on Estrogen Receptor Agonism for Viability (AID 2283782);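 note: hit means loss of impedance signal meaning reduced cell growth or viability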
Method in brief: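 Viability endpoint: reduced impedance area under the curve relative to DMSO, recorded by real-time electrode sensing over ~80 h of continuous exposure. Duplicate plates of T47D in hormone-depleted medium; eight concentrations, 1:4 dilutions, 100 uM maximum.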

[10] = CCTE_Harrill_HTTr_Viability_MCF7: CCTE's 6-hour Cell Viability Assessment for the High-Throughput Transcriptomics (HTTr) Platform, in MCF-7 cells cultured in DMEM + 10% fetal bovine serum, Harrill Lab (AID 2284010; active = hit-call score of the fitted dose curve at least 0.9, where 1 is the maximum; inactive = score below 0.9)
Method in brief: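 Read-out is propidium iodide gain of signal by high-content imaging, reflecting membrane integrity loss. Measurements are taken 6 h after dosing, eight concentrations per chemical, with DMSO serving as baseline for bidirectional curve fitting.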

[11] = CCTE_Harrill_HTTr_Apoptosis_MCF7: CCTE's 6-hour Apoptosis Assessment for the High-Throughput Transcriptomics (HTTr) Platform, in MCF-7 cells cultured in DMEM + 10% fetal bovine serum, Harrill Lab (AID 2284011; active = hit-call score of the fitted dose curve at least 0.9, where 1 is the maximum; inactive = score below 0.9)
Method in brief: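 Cells are dosed with test chemicals at eight concentrations and imaged 6 hours later for caspase-3/7 activity using a green fluorogenic detection reagent. Activity is fitted in both directions against DMSO controls.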

[12] = CCTE_Harrill_HTTr_CellCount_MCF7: CCTE's Cell Proliferation Assessment for the High-Throughput Transcriptomics (HTTr) Platform, Harrill Lab (AID 2284012);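 note: cells exposed to compound for six hours; intended direction is loss of nuclei count meaning fewer cells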
Method in brief: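 Cell count served as viability reporter: loss of Hoechst-stained nuclei, counted by high content imaging, marks decreased growth or survival. Exposure was 6 h in MCF-7 cells across eight concentrations, with DMSO as baseline.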

Measured: AC50

Cellular tumor antigen p53 (Homo sapiens), sequence (P04637 whole entry, looked up): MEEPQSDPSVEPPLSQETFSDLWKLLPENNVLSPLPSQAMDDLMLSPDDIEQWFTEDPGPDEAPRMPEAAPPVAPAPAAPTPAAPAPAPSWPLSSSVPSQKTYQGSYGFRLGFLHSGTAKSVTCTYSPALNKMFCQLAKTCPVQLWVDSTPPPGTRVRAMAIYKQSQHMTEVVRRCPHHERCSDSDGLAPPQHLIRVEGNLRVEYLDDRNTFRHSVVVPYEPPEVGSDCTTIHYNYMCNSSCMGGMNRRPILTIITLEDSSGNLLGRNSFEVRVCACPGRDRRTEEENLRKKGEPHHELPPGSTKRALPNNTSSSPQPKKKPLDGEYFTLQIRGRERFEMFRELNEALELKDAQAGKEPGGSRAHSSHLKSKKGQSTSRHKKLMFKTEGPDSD

Cc1nnc2n1-c1sc(CCC(=O)N3CCOCC3)cc1C(c1ccccc1Cl)=NC2
inactive: [1] | [2] | [3] | [4] | [5] | [6]

c1ccc2c(c1)CCNC2
inactive: [1] | [7] | [4] | [6] | [8]

O=C(O)c1ccccc1C(=O)Nc1cccc2ccccc12
inactive: [1] | [7] | [4] | [5] | [6] | [11] | [12]
active: [8] 70.1 µM | [9] 85.4 µM | [10] 53.8 µM

NCCCNCCCN
inactive: [1] | [7] | [4] | [5] | [6] | [8]

CCCCC/C=C\C/C=C\C/C=C\C/C=C\CCCC(=O)NCC(=O)O
inactive: [1] | [7] | [4] | [5] | [6] | [8]

ClCc1ccccc1
inactive: [1] | [2] | [3] | [4] | [5] | [6]

CNC(=O)NC(O)C(Cl)(Cl)Cl (centres undefined)
inactive: [1] | [7] | [4] | [8]

CCC(C)Cl (centres undefined)
inactive: [1] | [7] | [4] | [5] | [6] | [8]

Cc1coc2c1CCC(C)C2 (centres undefined)
inactive: [1] | [7] | [4] | [5] | [6]

C[C@H]1CC[C@]2(NC1)O[C@H]1C[C@H]3[C@@H]4CC[C@H]5C[C@@H](O)CC[C@]5(C)[C@H]4CC[C@]3(C)[C@H]1[C@@H]2C
inactive: [1] | [2] | [3] | [4] | [5] | [6]

O=C1CCCCC1Cl (centres undefined)
inactive: [1] | [2] | [3] | [4]

O=[N+]([O-])c1ccc(CBr)cc1
active: [3] 94.3 µM
inactive: [1] | [2] | [4]

CCOC(=O)N(C)C(=O)CSP(=S)(OCC)OCC
inactive: [1] | [7] | [4] | [5] | [6]

CC(C)(CCl)C(=O)Cl
inactive: [1] | [7] | [4] | [5] | [6]

CCN1C[C@]2(COC)[C@H](O)C[C@H](OC)[C@@]34[C@@H]5C[C@@]6(O)[C@H](OC(=O)c7ccccc7)[C@@H]5[C@@](OC(C)=O)([C@@H]([C@H](OC)[C@H]23)[C@@H]14)[C@@H](O)[C@@H]6OC
inactive: [1] | [7] | [4] | [5] | [6] | [8]
